The supplement of paper PMC11219838

System: Meloidogyne hapla J2
Experiment: proportion of mobile M. hapla J2 relative to DMSO control (fraction of DMSO control); higher = more viable, less nematicidal, active = 0.7 or less
Conditions: 60 µM; 5 days; temperature: 20 °C
Method in brief: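 Compound was pinned to 60 µM final (0.6% v/v DMSO) into 96-well wells, each holding about 25 M. hapla J2 in distilled water. Plates were sealed and shaken for 5 days at 20 °C and 200 rpm, then given 2 µL 1 M NaOH per well. Microscopic mobility scores were normalised to the mean of the plate's own DMSO wells, eight per plate, with two biological replicates averaged.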

Structure (SMILES)	proportion of mobile M. hapla J2
COc1cccc(NC(=O)CSc2nnc(-c3ccc(Br)cc3)o2)c1	0.966 (inactive)
Cc1ccc(NC(=O)CSc2nnc(-c3ccccc3)o2)c(C)c1	0.951 (inactive)
COc1ccc(NC(=O)CSc2nnc(-c3ccc(Br)cc3)o2)cc1	1.02 (inactive)
c1ccc(-c2noc(CSc3nc4ccccc4[nH]3)n2)cc1	1.05 (inactive)
Cc1ccc(-c2nc(-c3ccc(Br)cc3)no2)cc1	0.916 (inactive)
Cc1ccc(SCc2nc(-c3cccnc3)no2)cc1	1.1 (inactive)
Cc1ccccc1OCc1nc(-c2cccs2)no1	0.753 (inactive)
CCc1ccc(C(=O)Nc2ccccc2-c2nc(-c3ccncc3)no2)cc1	1 (inactive)
O=C(c1ccccc1-c1nc(-c2ccc(F)cc2)no1)N1CCCC1	1.06 (inactive)
Cc1ccc(-c2nc(-c3cccc(C)c3)no2)cc1	0.87 (inactive)
O=C(CSc1nnc(-c2ccncc2)o1)Nc1ccccc1Cl	0.724 (inactive)
c1ccc(-c2noc(-c3cccs3)n2)cc1 [tioxazafen]	0.937 (inactive)
Cc1ccc(-c2nnc(SCc3ccccc3C#N)o2)cc1	0.937 (inactive)
Cc1ccc(SCc2nc(-c3ccccc3)no2)cc1	1.14 (inactive)
CCOc1ccccc1-c1nnc(SCc2ccccc2)o1	0.891 (inactive)
COc1cccc(-c2noc(-c3ccc(C)cc3Cl)n2)c1	1 (inactive)
Cc1ccc(-c2nnc(SCC(=O)Nc3nccs3)o2)cc1	1.04 (inactive)
Cc1ccc(OCc2nc(-c3ccccc3)no2)c(Br)c1	1.01 (inactive)
